# Gal4-VP16 FLuc – VP16 counterscreen qHTS for inhibitors of ROR gamma transcriptional activity. Drosophila S2 Gal4-VP16 UAS-luciferase, luminescence, 20 h. Potency, µM (doses to about 53.6 µM), inactives show top-dose activity, negative = inhibition, most hits filed as inhibitors. actives 3.5% (n = 310,000);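 note: Gal4-VP16 expression switched on by copper sulfate through the metallothionein promoter; nearly all actives have a fitted effect of over 50% in size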
# RORg inh – qHTS for inhibitors of ROR gamma transcriptional activity; Nuclear receptor ROR-gamma (Mus musculus), P51450; Drosophila S2 Gal4-RORgamma UAS-luciferase reporter, 20 h; Potency, µM (doses to about 53.6 µM), for inactives: at the top dose activity change, negative = inhibition, hits mostly inhibitors; actives 5.4% (n = 310,000); note: nearly all actives have a fitted effect of over 60% in size
# Target sequence (P51450 whole entry, looked up, the tested form may be a part): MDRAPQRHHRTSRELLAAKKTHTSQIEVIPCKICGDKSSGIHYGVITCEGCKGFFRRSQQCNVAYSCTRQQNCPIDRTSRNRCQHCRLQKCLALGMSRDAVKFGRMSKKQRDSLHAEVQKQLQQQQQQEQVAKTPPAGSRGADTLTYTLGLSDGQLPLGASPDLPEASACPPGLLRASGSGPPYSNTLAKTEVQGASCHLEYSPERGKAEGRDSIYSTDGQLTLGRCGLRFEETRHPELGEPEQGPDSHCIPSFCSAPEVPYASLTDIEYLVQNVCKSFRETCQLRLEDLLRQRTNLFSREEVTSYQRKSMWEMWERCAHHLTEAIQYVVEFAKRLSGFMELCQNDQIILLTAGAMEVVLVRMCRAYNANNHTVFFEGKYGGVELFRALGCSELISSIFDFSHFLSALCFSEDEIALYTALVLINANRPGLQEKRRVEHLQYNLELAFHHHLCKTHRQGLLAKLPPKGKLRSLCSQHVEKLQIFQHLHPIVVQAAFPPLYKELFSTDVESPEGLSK
#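 Drosophila S2 cells stably expressing Gal4-DBD/mouse RORγ fusion under metallothionein promoter plus UAS-luciferase; compound 1 h, then 700 uM CuSO4 induction for 20 h at ambient temperature; inhibition read as reduced luminescence.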
# Sfp PPTase inh – qHTS Assay for Inhibitors of Bacillus subtilis Sfp phosphopantetheinyl transferase (PPTase). Biochemical Sfp PPTase activity, qHTS. 4'-phosphopantetheinyl transferase ffp (Bacillus subtilis), Q9F4F7. Potency, µM, without a hit: largest response in the series, negative = inhibition, actives largely listed as inhibitors. actives 3.5% (n = 310,000);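 note: the enzyme is Sfp with the accession as filed and its product quenches rhodamine fluorescence; 0% = enzyme reaction without inhibitor and -100% = no enzyme wells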
#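 Fluorescence-quenching assay: 15 nM Sfp-PPTase preincubated 15 min at room temperature with compound, then 5 uM rhodamine-CoA and 12.5 uM BHQ-2-labelled YbbR peptide added. Fluorescence (ex 525/em 598 nm) read at start and after 30 min; difference gives rate.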
# ALDH1A1 inh – qHTS Assay for Inhibitors of Aldehyde Dehydrogenase 1 (ALDH1A1); Purified ALDH1A1, NADH fluorescence, propionaldehyde substrate; Potency, µM (series often up to 75.3 µM), inactives show at the top dose activity, negative = inhibition, usual class: inhibitors; actives 7.3% (n = 220,000); active = well fitted inhibition curve with a large enough effect, not every such curve was filed as active; inconclusive = small, poorly fitted or top-dose-only effect, or another doubt; inactive = no such curve, though single readings can be large or run the other way;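 note: plate controls were no enzyme wells and a reference inhibitor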
# PLK1 PBD block – qHTS for Inhibitors of PLK1-PDB (polo-like kinase 1 - polo-box domain): Primary Screen; Plk1 PBD binding of FITC phosphopeptide, fluorescence polarization; Potency, µM, inactives show max response, negative = inhibition, usual class: inhibitors; actives 2.8% (n = 360,000); note: series mostly up to about 57 µM; nearly all actives have a fitted effect of over 65% in size
# An asterisk follows results filed as active; u = inconclusive; x = no result given; ! = not active in a repeat. This is a sample that favours compounds with a hit; in the whole collection about 12% have one here. Unless noted, calls come from the whole dose curve; as a rule, active = well fitted curve in the direction sought with a large enough effect; inconclusive = small, poorly fitted or top-dose-only effect, or another doubt; inactive = no such curve, though single readings can be large; an effect the other way counts as inactive or inconclusive. Unless noted, % is set by controls: 0 for no effect and ±100 for the full control effect; potency is the fitted concentration of half-maximal effect.
SMILES,Gal4-VP16 FLuc,RORg inh,Sfp PPTase inh,ALDH1A1 inh,PLK1 PBD block
CCc1nc2c(OCC(=O)C(C)(C)C)cccn2c1N(C)C(=O)COc1ccccc1,x,x,x,x,-9%
Cc1cccc(C)c1NC(=O)C(c1ccnc2ccccc12)N1CCN(CCN(C)C)CC1 (stereo not drawn),x,x,x,x,-8%
O=C(CCSc1ccc(Cl)cc1)N1CCN(c2ccc(O)cc2)CC1,6%,30%,79µM*,x,-16%
CCC(C)(C)NC(=O)c1ccc(Sc2nncn2C)c([N+](=O)[O-])c1,-9%,-19%,7%,9%,-30%
Cn1nccc1/C=C(/C#N)S(=O)(=O)c1ccccc1,8%,-4%,5%,-2%,11µM*
CC(=O)c1sc(NC(=O)CCS(=O)(=O)c2ccccc2)nc1C,u,13µM*,15%,x,-24%
O=C(N/N=C\c1ccc([N+](=O)[O-])s1)c1cncc(Br)c1,1.1µM*,0.71µM*,-9%,6%,-23%
c1cnc2nc(CSc3ncn[nH]3)cn2c1,2%,2%,-17%,u,-3%
O=C(N/N=C/c1ccc(OCC(=O)N2CCCCC2)cc1)c1ccccc1O,-4%,-35%,15%,-6%,-13%
c1ccc2c(c1)N1CCCN=C1N2CCN1CCCCC1,2%,5%,11%,-1%,27µM*
Cc1ccc(-c2c(C3C4C=CCC(C)C4C(=O)N3Cc3ccccc3)ccc3ccccc23)cc1 (stereo not drawn),7%,32%,6%,x,x
CCOc1ccc(CCNC(=O)c2ccc(CS(=O)Cc3cccc(Cl)c3)o2)cc1 (stereo not drawn),19%,u,19%,x,27µM*
CC(=O)Oc1cc2oc(=O)c3c(c2cc1Cl)CCC3,-13%,0%,-8%,u,6µM*
O=C(NCc1cccnc1)c1cc(C2CCCCN2C(=O)c2ccc3ccccc3c2)on1 (stereo not drawn),x,x,x,x,-9%
CC1(C)Cc2c(c(-c3ccco3)nc3sc4c(NCCO)ncnc4c23)CO1,-12%,-37%,50µM*,u,-10%
CCCn1c(C)nc2cc(Cl)c(N3CCN(c4nc(-c5ccc(C)cc5)cs4)CC3)cc21,u,4.5µM*,-8%,x,-24%
Cc1ccc(Cl)cc1N1CCN(C(=O)CSc2nnc3n2C(C)(C)Cc2ccccc2-3)CC1,u,-72%,6%,u,-8%
O=C(CN1CCN(c2ccc(F)cc2)CC1)Nc1nccs1,-8%,-5%,0%,x,24µM*
COc1cccc([C@@H]2Oc3ccc(OC)cc3C(=O)[C@H]2OC(=O)NCc2ccco2)c1,-12%,-13%,-2%,-12%,x
Cc1nc2c(OCc3ccccc3)cccn2c1N(C)C(=O)C1CCCCC1,x,x,x,x,-6%
COc1ccc(S(=O)(=O)N=N/C=C2\C=CC=CN2O)cc1OC,x,x,x,x,-24%
CC1C(=O)N2CCCc3cc(NC(=O)C4CC4)cc1c32 (stereo not drawn),x,x,x,x,-9%
c1ccc(Cn2nnnc2CN2CCN(Cc3ccc4c(c3)OCO4)CC2)cc1,2%,0%,11%,20µM*,-1%
N#CCCN(Cc1cccnc1)S(=O)(=O)c1ccc(S(=O)(=O)N2CCCCCC2)cc1,-1%,0%,11%,u,-3%
Cc1c(Cl)cnn1CC(=O)NC1C(=O)N2C(C(=O)O)=C(CSc3nnnn3C)CSC12 (stereo not drawn),10%,-2%,50µM*,-1%,u
COc1ccc(C(=O)N/N=C/c2ccc(OC)c(CN3CCCc4ccccc43)c2)cc1,u,u,-15%,u,-9%
Cc1occc1-c1n[nH]c(=S)n1-c1ccccc1,u,u,13%,2%,-7%
COc1ccc(OC)c(S(=O)(=O)N(C(C)=O)c2ccc3oc(=O)sc3c2)c1,-4%,2%,45µM*,u,2%
COC(=O)C(c1ccccc1Cl)N1CCc2sccc2C1 (stereo not drawn),u,3.5µM*!,-9%,-4%,x

# Bioassay records deposited in PubChem BioAssay by National Center for Advancing Translational Sciences (NCATS).
